# Screening results (PubChem)
# RGS8-Gao reg = human RGS8-Galphao interaction regulation. multiplexed bead flow cytometry, RGS8-Galphao binding; actives lie on both sides. response (percent of control binding), % at 10 µM. P09471. 220,000 tested, 0.34% active; in the data active = response below about 60% or above about 140%; inactive = in between;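 also: Galphao activated as the GDP aluminium fluoride complex binding bead-coupled RGS8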
# Target sequence (P09471 whole entry, looked up): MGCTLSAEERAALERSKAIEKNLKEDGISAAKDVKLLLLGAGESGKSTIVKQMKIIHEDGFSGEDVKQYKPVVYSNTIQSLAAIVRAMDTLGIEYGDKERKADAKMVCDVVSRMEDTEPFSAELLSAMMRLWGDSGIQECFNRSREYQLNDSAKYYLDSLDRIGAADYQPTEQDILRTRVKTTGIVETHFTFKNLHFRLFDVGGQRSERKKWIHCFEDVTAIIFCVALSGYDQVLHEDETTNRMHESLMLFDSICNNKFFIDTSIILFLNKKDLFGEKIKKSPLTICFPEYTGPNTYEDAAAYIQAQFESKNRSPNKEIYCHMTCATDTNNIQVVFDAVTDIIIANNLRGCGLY
# RGS4-Gao reg = modulates binding of RGS4 to human Galphao; binding response (% of control), % at 10 µM; Multiplexed bead flow cytometry; actives lie on both sides; 220,000 tested, 0.33% active; P09471; in the data active = binding response below about 49% or above about 150%; inactive = in between;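 also: fluorescent Galphao activated with aluminum fluoride binding bead-coupled RGS4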
# RGS7-Gao reg = human RGS7-Galphao interaction regulation. AID 1439. P09471. Multiplexed bead flow cytometry, RGS7-Galphao binding; actives lie on both sides. 220,000 tested, 0.35% active. binding response (% of control), % at 10 µM; in the data active = binding response below about 49% or above about 150%; inconclusive = no clear call, values can overlap the other calls; inactive = in between;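 also: fluorescent Galphao held in activated GDP-AlF4 state binding bead-coupled RGS7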
# GSH fluor = compound fluoresces at 488/530 nm on GSH beads | GSH beads flow cytometry, compound fluorescence 488/530 nm; hits give high values | fluorescence (KMESF) at 10 µM | 190,000 tested, 0.25% active; in the data active = fluorescence above about 89;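 also: glutathione beads carrying GST-tagged Bcl family fusion proteins plus one bare bead set; values are compound well signal with DMSO vehicle wells as background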
# RGS16-Gao = RGS16-Galphao interaction regulator (human) | O15492+P09471 | bead-based flow cytometry RGS16-Galphao binding, fluorescence; actives lie on both sides | binding response (% of control), % at 10 µM | 220,000 tested, 0.38% active | AID 1441;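 also: Galphao activated by GDP with aluminum fluoride before binding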
# Avidin bead fluor = avidin bead compound fluorescence profile. Avidin beads, compound fluorescence 488/530 nm, flow cytometry; hits give high values. fluorescence (KMESF) at 10 µM. 220,000 tested, 0.38% active; in the data active = fluorescence above about 47
# RGS4-Gao HTS = RGS4-Galphao interaction regulator (human); shares compounds with RGS16-Gao; multiplexed bead flow cytometry, RGS–Galpha-o binding; RGS4–Galpha-o binding response, % at 10 µM; 1,600 tested, 99% active;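 also: fluorescently labeled Galpha-o bound to GDP with aluminium fluoride binding biotinylated RGS beads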
# Biotin-avidin = interferes with biotinylated probe binding to avidin beads; shares compounds with RGS16-Gao; streptavidin beads, fluorescein-biotin binding, flow cytometry; inhibition, % at 10 µM; 1,700 tested, under 10 active;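 active = inhibition above 50%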;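 also: median green fluorescence of gated singlet beads compared with DMSO control wells; 0% = DMSO wells and 100% = complete loss of bead fluorescence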
# RGS8-Gao confirm = RGS8-Galphao interaction regulation, single point confirmation | shares compounds with RGS16-Gao | bead-based flow cytometry RGS8-Galphao binding, fluorescence; actives lie on both sides | binding response (% of control), % at 10 µM | 1,700 tested, 3% active | AID 1836; in the data active = binding response below about 72% or above about 130%; inactive = in between;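 also: Galphao activated as GDP AlF4 complex before binding bead RGS8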
# RGS7-Gao confirm = RGS7-Galphao interaction regulation, single point confirmation; shares compounds with RGS16-Gao; bead-based flow cytometry RGS7-Galphao binding; actives lie on both sides; 1,700 tested, 7.8% active; response (percent of control binding), % at 10 µM; in the data active = response below about 75% or above about 130%; inactive = in between;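 also: fluorescent Galphao activated with GDP and aluminum fluoride binding bead-coupled RGS7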
# RGS16-Gao conf = confirmation of regulators of human RGS16-Galphao interaction; response (% of control binding), % at 10 µM; shares compounds with RGS16-Gao; bead-based flow cytometry, RGS16-Galphao binding; actives lie on both sides; AID 1838; 1,700 tested, 4% active; in the data active = response below about 74% or above about 130%; inactive = in between;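 also: Galphao activated as the GDP aluminium fluoride complex binding bead-coupled RGS16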
# RGS4-Gao confirm = RGS4-Galphao interaction regulation, single point confirmation | RGS4-Galphao binding, multiplexed bead flow cytometry; actives lie on both sides | shares compounds with RGS16-Gao | AID 1840 | binding response (% of control), % at 10 µM | 1,700 tested, 4% active; in the data active = binding response below about 74% or above about 130%; inactive = in between
# RGS19-Gao conf = confirmation of regulators of human RGS19-Galphao interaction; 1,700 tested, 5% active; bead-based flow cytometry RGS19-Galphao binding; actives lie on both sides; AID 1841; shares compounds with RGS16-Gao; response (percent of control binding), % at 10 µM; in the data active = response below about 50% or above about 160%; inactive = in between;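 also: 100% = no compound control and 0% = blank background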
# Target sequence (P09471 whole entry, looked up): as above
# Target sequence (P49795 whole entry, looked up): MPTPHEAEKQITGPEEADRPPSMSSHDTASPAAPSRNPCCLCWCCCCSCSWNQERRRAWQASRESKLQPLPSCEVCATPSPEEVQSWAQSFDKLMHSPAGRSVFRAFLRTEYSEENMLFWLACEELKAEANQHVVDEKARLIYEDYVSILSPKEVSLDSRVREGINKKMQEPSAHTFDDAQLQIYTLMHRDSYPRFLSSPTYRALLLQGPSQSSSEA
# Starred values were filed as active, the others as inactive; ? = inconclusive; / = no result given; [ ] = remark or other dose. Hits are enriched below; roughly 1.2% of the tested compounds scored in any of these assays. Unless noted, no rule for the calls is given here.
SMILES,RGS8-Gao reg,RGS4-Gao reg,RGS7-Gao reg,GSH fluor,RGS16-Gao,Avidin bead fluor,Biotin-avidin,RGS8-Gao confirm,RGS7-Gao confirm,RGS16-Gao conf,RGS4-Gao confirm,RGS19-Gao conf,others
Cc1ccc(-c2nn(CCC(=O)O)cc2CCC(=O)O)cc1,103.3,104.5,103.6,12,100.2,12,/,/,/,/,/,/,
Cc1c(Br)c(C(F)(F)F)nn1CC(=O)NCc1ccccc1,127.0,108.8,110.3,19,202.9*[activator],13,-1.4,102.2,100.9,101.8,101.7,90.0,RGS4-Gao HTS=108.8*
CCOC(=O)N1CCC(NC(=O)c2cccnc2SC)CC1,/,/,/,17,/,/,1.1,100.7,99.7,103.5,102.2,110.6,
CCOC(=O)N1CCC(NC(=O)CSc2cc(=O)n(C)c3ccccc23)CC1,140.4*[activator],110.3,111.0,28,241.3,11,-8.6,108.7,112.9,108.5,111.6,113.6,RGS4-Gao HTS=110.3*
Cc1ccc(N2C(=O)N(CC(=O)N3CCOCC3)C(=O)C2C)cc1 (stereo unspecified),118.6,117.6,116.4,12,163.3,10,/,/,/,/,/,/,
CC(=O)N1CCN(c2ccc(NCc3cccs3)cc2)CC1,45.7*,49.6*,40.3*,18,30.5,3,1.4,105.2,103.5,101.3,99.4,108.0,
CC(=O)Nc1ccc(S(=O)(=O)NNC(=O)c2ccc(S(=O)(=O)N3CCCCC3)cc2)cc1,87.8,97.9,99.3,22,20.0*,8,0.2,93.0,91.9,90.0,91.5,82.1,RGS4-Gao HTS=97.9*
Cc1nn(C)c(C(=O)NC2C3CC4CC(C3)CC2C4)c1Cl (stereo unspecified),62.6,87.2,87.0,11,9.8*,5,0.4,99.7,93.9,93.5,96.0,93.1,RGS4-Gao HTS=87.2*
Cc1cccc(Nc2cnn(C34CC5CC(CC(CC(=O)O)(C5)C3)C4)c(=O)c2Cl)c1,105.1,102.3,100.8,30,103.4,6,/,/,/,/,/,/,
COc1ccc(NC(=O)C(CC(C)C)NC(=O)C2CCC(C)CC2)c(OC)c1 (stereo unspecified),110.0,111.3,108.7,11,116.2,12,/,/,/,/,/,/,
CC(=O)NC(Cc1c[nH]c2ccccc12)C(=O)OCC(=O)Nc1cc(C)on1 (stereo unspecified),21.3*,72.4,112.4,15,29.0,227*,-0.4,106.4,105.5,111.0,108.0,110.9,RGS4-Gao HTS=72.4*
CC(C)(C)OC(=O)NCc1n[nH]c(=S)n1C1CC1,99.3,99.7,?,/,98.8,7,/,/,/,/,/,/,
Cc1nn(Cc2ccccc2Cl)c2sc(C(=O)Nc3ccccc3N3CCOCC3)cc12,99.6,97.3,95.3,14,105.3,12,/,/,/,/,/,/,
CCCc1nc2c([nH]1)c(=O)n(C)c(=O)n2C,101.9,100.5,?,/,102.1,7,/,/,/,/,/,/,
Cc1ccc(C(C(=O)NC2CCCC2)N(Cc2cccnc2)C(=O)c2snc(C(N)=O)c2N)o1 (stereo unspecified),93.7,103.9,102.7,13,88.0,28,/,/,/,/,/,/,
Cc1oc(S(=O)(=O)N2CCOCC2)cc1C(=O)Nc1ccc(Cl)cc1,101.2,102.6,?,/,99.5,8,/,/,/,/,/,/,
CCN1C(=O)C(CC(=O)Nc2ccccc2)S/C1=N\c1ccccn1 (stereo unspecified),99.4,100.3,99.7,18,101.8,9,/,/,/,/,/,/,
CC(=O)N/N=C(\C)c1cccc(NC(=O)c2cccs2)c1,33.8*,-635.8*,-112.2*,12,42.6,-3,0.3,100.0,100.0,100.1,102.0,110.3,
Cc1ccc(NC(=O)CSc2nc(C)c(Cc3ccccc3)c(=O)[nH]2)cc1,17.4*,29.2*,21.6*,16,14.6*,1,0.2,98.8,101.7,101.5,102.2,103.6,
COc1ccc(NC(=O)NCCc2ccc(Cl)cc2)cc1OC,11.5*,7.0*,-3.3*,16,0.8*,-1,1.0,105.7,103.6,106.2,102.7,103.5,
O=C(CSc1nnc(SCc2ccccc2)s1)N/N=C/c1c(Cl)cccc1Cl,104.7,106.5,104.7,13,106.1,5,/,/,/,/,/,/,
CC1CN=C(c2cccn2Cc2ccc(F)cc2Cl)O1 (stereo unspecified),105.1,99.5,101.2,19,101.6,12,/,/,/,/,/,/,
O=C(N/N=C/c1cccc2cccnc12)c1ccccc1O,96.4,89.5,?,/,87.9,9,/,/,/,/,/,/,
COc1ccc(CN2CCC(C(=O)N3CCN(c4ccccc4F)CC3)CC2)cc1OC,141.3*[activator],134.6,141.3,25,183.9,25,/,/,/,/,/,/,RGS4-Gao HTS=134.6*
Cc1cc(N2CCN(c3ccccc3)CC2)nc(-c2ccccc2O)n1,89.6,38.3*,83.6,13,-548.8,7,1.1,100.2,105.5,103.1,102.5,106.1,
SMILES,RGS8-Gao reg,RGS4-Gao reg,RGS7-Gao reg,GSH fluor,RGS16-Gao,Avidin bead fluor,Biotin-avidin,RGS8-Gao confirm,RGS7-Gao confirm,RGS16-Gao conf,RGS4-Gao confirm,RGS19-Gao conf,others
CSc1ccc(CCNC(=O)c2cc(C)nn2-c2ccccc2)cc1,102.1,100.9,?,/,103.2,11,/,/,/,/,/,/,
CC12CCC(C(=O)Nc3cccc(Cl)c3)(C(Br)C1=O)C2(C)C (stereo unspecified),105.3,107.4,109.1,9,115.4,16,/,/,/,/,/,/,
CC1Cc2ccccc2N1C(=S)NC(=O)c1ccco1 (stereo unspecified),98.5,100.6,?,15,98.9,11,/,/,/,/,/,/,
CC(=O)c1sc(Nc2nc3cc4c(cc3s2)OCO4)nc1C,95.3,97.7,95.3,9,94.8,11,/,/,/,/,/,/,
COc1ccc(Cl)cc1N(CC(=O)N/N=C/c1ccc(OC(C)C)cc1)S(=O)(=O)c1ccc(C)c([N+](=O)[O-])c1,104.3,100.0,93.5,5,103.4,12,/,/,/,/,/,/,
COc1cccc(NC(=O)Cn2cnc3sc(C)c(S(=O)(=O)N4CCCCC4)c3c2=O)c1,97.2,95.0,99.5,24,97.9,34,/,/,/,/,/,/,
C=CCN(c1ccccc1OC)S(=O)(=O)c1cccc(C(=O)OCC(=O)c2c[nH]c3ccccc23)c1,100.9,99.7,99.0,9,100.3,11,/,/,/,/,/,/,
Cc1ccc(C)c(NC(=O)c2ccccc2NS(=O)(=O)c2cc([N+](=O)[O-])ccc2C)c1,121.0,103.7,103.0,5,188.4*[activator],16,/,/,/,/,/,/,RGS4-Gao HTS=103.7*
